# Inconclusive results are not listed. Activity calls are given as the source filed them. Rule for the calls, unless noted: active = hit-call score of the fitted dose curve at least 0.9, where 1 is the maximum; inconclusive = response in the unintended direction; inactive = score below 0.9.
# Experiments:
# [1] = target: human Thyroid Receptor alpha (THRa1), THRA (gene 7067) (UniProt P10827); assay: ATG_THRa1_TRANS: Attagene TRANS-FACTORIAL HepG2 Assay for human Thyroid Receptor alpha (THRa1) (AID 2283014)
# In short: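 HepG2 cells transiently transfected with chimeric NR-Gal4 and GAL4-UAS reporter units, dosed 24 h. Reporter mRNA quantified by RT-PCR, fluorescent labeling, HpaI digestion and capillary electrophoresis; gain-of-signal fit versus DMSO.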
# [2] = read-out: E-selectin (Homo sapiens) (UniProt P16581); assay: BSK_3C_Eselectin: BioMAP Diversity Plus: 3C Assay for Eselectin Biomarker Activity (AID 2283015; active = hit-call score of the fitted dose curve at least 0.9, where 1 is the maximum; inactive = score below 0.9;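 for outcome: cell surface E-selectin protein quantified by ELISA 24 h after dosing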); settings: primary human endothelial cells (HUVEC); actives raise or lower the signal
# In short: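 Primary human umbilical vein endothelial cells (3C system), read 24 h after compound addition; E-selectin measured by ELISA. Bidirectional curve fitting against DMSO baseline; cytotoxicity by parallel SRB total-protein staining.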
# [3] = read-out: Interleukin-1 alpha (IL1a), IL1A (gene 3552); assay: BSK_BE3C_IL1a: BioMAP Diversity Plus: BE3C Assay for Interleukin-1 alpha (IL1a) Biomarker Activity (AID 2283016; active = hit-call score of the fitted dose curve at least 0.9, where 1 is the maximum; inactive = score below 0.9); settings: primary human bronchial epithelial cells; actives raise or lower the signal
# In short: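 BE3C primary human bronchial epithelium; cpd 24 h; IL-1a by ELISA; bidirectional fit vs DMSO; parallel SRB (0.1% SRB, 10% TCA fix, 560 nm) for cytotoxicity.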
# [4] = read-out: Monocyte Chemoattractant Protein-1 (MCP1), CCL2 (gene 6347); assay: BSK_3C_MCP1: BioMAP Diversity Plus: 3C Assay for Monocyte Chemoattractant Protein-1 (MCP1) Biomarker Activity (AID 2283017; active = hit-call score of the fitted dose curve at least 0.9, where 1 is the maximum; inactive = score below 0.9); settings: primary human endothelial cells (HUVEC); actives raise or lower the signal
# In short: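 Human umbilical vein endothelial cells (3C system) exposed to chemicals for 24 h; MCP-1 quantified by ELISA against the DMSO baseline with bidirectional fitting, and parallel SRB staining used to assess cytotoxicity.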
# [5] = read-out: Monocyte Chemoattractant Protein-1 (MCP1), CCL2 (gene 6347); assay: BSK_4H_MCP1: BioMAP Diversity Plus: 4H Assay for Monocyte Chemoattractant Protein-1 (MCP1) Biomarker Activity (AID 2283018; active = hit-call score of the fitted dose curve at least 0.9, where 1 is the maximum; inactive = score below 0.9); settings: primary human endothelial cells (HUVEC); actives raise or lower the signal
# In short: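 ELISA read-out of MCP-1 from human vascular endothelial primary cells taken at 24 hours after compound exposure. Activity was fitted in both directions relative to DMSO, which served as negative control.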
# [6] = read-out: Human Leukocyte Antigen - DR isotype (HLADR), HLA-DRA (gene 3122); assay: BSK_3C_HLADR: BioMAP Diversity Plus: 3C Assay for Human Leukocyte Antigen - DR isotype (HLADR) Biomarker Activity (AID 2283019; active = hit-call score of the fitted dose curve at least 0.9, where 1 is the maximum; inactive = score below 0.9;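 for outcome: ELISA of cell-surface HLA-DR on HUVEC 24 h after dosing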); settings: primary human endothelial cells (HUVEC); actives raise or lower the signal
# In short: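 HUVEC monoculture, HLA-DR measured by ELISA 24 h after chemical dosing. Fitted bidirectionally against DMSO baseline; parallel SRB staining assessed cytotoxicity, with 3C proliferation read by SRB at 48 h.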
# [7] = read-out: Interleukin-8 (IL8), CXCL8 (gene 3576); assay: BSK_3C_IL8: BioMAP Diversity Plus: 3C Assay for Interleukin-8 (IL8) Biomarker Activity (AID 2283020; active = hit-call score of the fitted dose curve at least 0.9, where 1 is the maximum; inactive = score below 0.9); settings: primary human endothelial cells (HUVEC); actives raise or lower the signal
# In short: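 ELISA read-out of IL-8 from human umbilical vein endothelium, measured 24 h after chemical dosing. Activity is expressed relative to DMSO negative control, with both increases and decreases fitted.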
# [8] = target: human Vitamin D Receptor (VDR), VDR (gene 7421) (UniProt P11473); assay: ATG_VDR_TRANS: Attagene TRANS-FACTORIAL HepG2 Assay for human Vitamin D Receptor (VDR) (AID 2283022)
# In short: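 HepG2 cells were transiently transfected with GAL4-UAS reporter units and a chimeric VDR-Gal4 construct, then dosed for 24 hours. Reporter mRNA was quantified by RT-PCR, fluorescent labeling, HpaI digestion and capillary electrophoresis; gain of signal analysed vs DMSO.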
# [9] = BSK_3C_SRB: Viability Assessment in the BioMAP Diversity Plus: 3C Assay (AID 2283023; active = hit-call score of the fitted dose curve at least 0.9, where 1 is the maximum; inactive = score below 0.9;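 note: fitted both ways against DMSO so a hit may be signal rise or drop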); settings: primary human endothelial cells (HUVEC)
# In short: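 Human umbilical vein endothelial cells in the 3C system, treated 24 h. Total protein measured by 0.1% sulforhodamine B staining after 10% TCA fixation, read at 560 nm; bidirectional fit versus DMSO.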
# [10] = read-out: Monokine induced gamma interferon (MIG), CXCL9 (gene 4283); assay: BSK_3C_MIG: BioMAP Diversity Plus: 3C Assay for Monokine induced gamma interferon (MIG) Biomarker Activity (AID 2283021; active = hit-call score of the fitted dose curve at least 0.9, where 1 is the maximum; inactive = score below 0.9;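 for AC50: MIG protein level measured by immunoassay in the treated endothelial cultures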); settings: primary human endothelial cells (HUVEC); actives raise or lower the signal
# In short: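 Read-out is ELISA detection of MIG on human umbilical vein endothelial cells, taken 24 h after dosing. Gain or loss of signal was scored relative to DMSO controls using bidirectional curve fitting.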
# Sequence of E-selectin (Homo sapiens) (P16581 whole entry, looked up): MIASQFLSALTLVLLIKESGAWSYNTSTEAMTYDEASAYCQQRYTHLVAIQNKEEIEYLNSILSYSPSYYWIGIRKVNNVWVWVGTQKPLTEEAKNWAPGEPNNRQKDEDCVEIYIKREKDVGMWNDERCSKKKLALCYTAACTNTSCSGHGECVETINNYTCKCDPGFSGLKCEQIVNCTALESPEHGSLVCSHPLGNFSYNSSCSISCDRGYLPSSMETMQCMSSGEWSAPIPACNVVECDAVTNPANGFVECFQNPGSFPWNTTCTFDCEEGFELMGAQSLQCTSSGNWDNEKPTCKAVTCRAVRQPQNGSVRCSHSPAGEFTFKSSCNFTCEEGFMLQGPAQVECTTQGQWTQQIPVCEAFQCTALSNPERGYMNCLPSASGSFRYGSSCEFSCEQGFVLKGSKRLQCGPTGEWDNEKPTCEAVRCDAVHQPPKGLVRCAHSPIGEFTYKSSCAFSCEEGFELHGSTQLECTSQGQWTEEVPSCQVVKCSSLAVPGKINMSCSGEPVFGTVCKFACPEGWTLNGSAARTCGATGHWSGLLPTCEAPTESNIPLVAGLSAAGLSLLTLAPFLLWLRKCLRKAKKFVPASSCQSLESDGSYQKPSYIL
# Sequence of human Vitamin D Receptor (VDR), VDR (gene 7421) (P11473 whole entry, looked up, the tested form may be a part): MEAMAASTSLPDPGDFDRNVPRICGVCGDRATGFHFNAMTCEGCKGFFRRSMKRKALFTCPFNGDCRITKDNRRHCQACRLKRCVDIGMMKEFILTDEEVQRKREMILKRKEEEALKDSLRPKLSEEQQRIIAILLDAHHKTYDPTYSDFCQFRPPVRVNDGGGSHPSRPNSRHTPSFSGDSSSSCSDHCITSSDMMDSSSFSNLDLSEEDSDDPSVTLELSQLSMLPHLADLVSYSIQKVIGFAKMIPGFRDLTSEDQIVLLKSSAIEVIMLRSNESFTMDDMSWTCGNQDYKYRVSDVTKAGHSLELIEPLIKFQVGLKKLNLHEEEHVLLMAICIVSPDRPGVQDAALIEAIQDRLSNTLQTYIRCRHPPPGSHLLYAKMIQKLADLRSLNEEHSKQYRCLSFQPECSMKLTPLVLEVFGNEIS
# Sequence of human Thyroid Receptor alpha (THRa1), THRA (gene 7067) (P10827 whole entry, looked up, the tested form may be a part): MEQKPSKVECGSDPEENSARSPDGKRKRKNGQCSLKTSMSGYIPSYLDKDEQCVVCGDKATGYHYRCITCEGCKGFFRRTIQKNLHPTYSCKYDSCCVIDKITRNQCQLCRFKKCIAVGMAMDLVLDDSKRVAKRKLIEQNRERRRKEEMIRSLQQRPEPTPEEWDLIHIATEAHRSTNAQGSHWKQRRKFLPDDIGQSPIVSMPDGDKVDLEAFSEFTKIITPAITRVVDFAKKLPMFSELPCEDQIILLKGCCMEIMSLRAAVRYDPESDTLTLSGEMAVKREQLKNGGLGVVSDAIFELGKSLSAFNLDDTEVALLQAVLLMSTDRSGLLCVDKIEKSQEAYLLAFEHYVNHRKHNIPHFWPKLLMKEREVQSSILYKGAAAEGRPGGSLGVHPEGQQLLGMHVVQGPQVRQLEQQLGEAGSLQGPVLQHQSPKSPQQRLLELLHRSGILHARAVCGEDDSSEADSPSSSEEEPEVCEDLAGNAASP
smiles,measurement,setting,value
OC(Cc1ccccc1Cl)(Cn1[nH]cnc1=S)C1(Cl)CC1 (configuration not stated),AC50,[1],27.8 µM (active)
same,AC50,[2],20 µM (active)
same,AC50,[3],33.2 µM (active)
same,outcome,[4],inactive
same,AC50,[5],21.4 µM (active)
same,AC50,[6],30.1 µM (active)
same,outcome,[7],inactive
same,outcome,[8],inactive
same,AC50,[9],32 µM (active)
CCCCCCCCCCCCN(C)C,outcome,[1],inactive
same,outcome,[2],inactive
same,outcome,[3],inactive
same,outcome,[4],inactive
same,outcome,[5],inactive
same,outcome,[6],inactive
same,outcome,[7],inactive
same,outcome,[8],inactive
[Cl][Sn]([c]1ccccc1)([c]1ccccc1)[c]1ccccc1,outcome,[1],inactive
same,AC50,[2],0.154 µM (active)
same,AC50,[3],0.126 µM (active)
same,AC50,[4],0.292 µM (active)
same,AC50,[5],0.066 µM (active)
same,AC50,[6],0.0817 µM (active)
same,AC50,[7],0.298 µM (active)
same,outcome,[8],inactive
Cc1cc(-c2cc(C)c(N)c(C)c2)cc(C)c1N,outcome,[1],inactive
same,outcome,[8],inactive
Cc1cc(C(C)(C)c2ccc(O)c(C)c2)ccc1O,outcome,[1],inactive
same,AC50,[2],15.8 µM (active)
same,AC50,[3],15.7 µM (active)
same,AC50,[4],19.3 µM (active)
same,AC50,[5],12.5 µM (active)
same,AC50,[6],14.7 µM (active)
same,AC50,[7],18.2 µM (active)
same,outcome,[8],inactive
same,AC50,[9],17 µM (active)
O=C(NC(=O)c1c(F)cccc1F)Nc1cc(Cl)c(OC(F)(F)C(F)C(F)(F)F)cc1Cl (configuration not stated),outcome,[1],inactive
same,outcome,[8],inactive
C=CC(=O)NC(C)(C)CC(C)=O,outcome,[1],inactive
same,outcome,[8],inactive
C#CCO,outcome,[1],inactive
same,outcome,[8],inactive
CCOC(=O)C(SP(=S)(OC)OC)c1ccccc1 (configuration not stated),outcome,[2],inactive
same,outcome,[3],inactive
same,AC50,[4],3.97 µM (active)
same,AC50,[5],3.97 µM (active)
same,AC50,[6],31.8 µM (active)
same,outcome,[7],inactive
CC(F)(F)CC(F)(F)F,outcome,[1],inactive
same,outcome,[8],inactive
CC[N+](CC)(CC)CC,outcome,[1],inactive
same,outcome,[8],inactive
CCCCCCCCCCCCCl,outcome,[1],inactive
same,outcome,[8],inactive
CN(C1CCCCC1)C1CCCCC1,outcome,[1],inactive
same,outcome,[8],inactive
C=C(C)[C@@H]1CC=C(C=O)CC1,outcome,[1],inactive
same,outcome,[8],inactive
CCCCCCCCCCCCc1cccc(S(=O)(=O)O)c1,outcome,[2],inactive
same,AC50,[3],27.2 µM (active)
same,outcome,[4],inactive
same,outcome,[5],inactive
same,outcome,[6],inactive
same,outcome,[7],inactive
O=C(Nc1ccc(Br)cc1)c1cc(Br)cc(Br)c1O,outcome,[1],inactive
same,outcome,[8],inactive
OC[P+](CO)(CO)CO,outcome,[1],inactive
same,outcome,[8],inactive
CN(C)[C@@H]1C(=O)C(C(N)=O)=C(O)[C@@]2(O)C(=O)C3=C(O)c4c(O)ccc(Cl)c4[C@@](C)(O)[C@H]3C[C@@H]12,outcome,[1],inactive
same,outcome,[8],inactive
CC(C)(c1ccc(O)c(-c2ccccc2)c1)c1ccc(O)c(-c2ccccc2)c1,outcome,[1],inactive
same,outcome,[8],inactive
CN(C)CCN(C)C,outcome,[1],inactive
same,outcome,[8],inactive
C[CH2][Hg][S]c1ccccc1C(=O)O,outcome,[1],inactive
same,outcome,[8],inactive
C=CCOC(F)(C(F)(F)F)C(F)(F)F,outcome,[1],inactive
same,outcome,[8],inactive
CC(C)CC(C)(c1ccc(O)cc1)c1ccc(O)cc1,outcome,[1],inactive
same,outcome,[8],inactive
ClCc1ccccc1CCl,outcome,[1],inactive
same,outcome,[8],inactive
C=CC(=O)[O][Sn]([CH2]CCC)([CH2]CCC)[CH2]CCC,outcome,[1],inactive
same,outcome,[8],inactive
CCOP(=S)(OCC)SCSc1cc(Cl)ccc1Cl,outcome,[1],inactive
same,outcome,[8],inactive
CCNc1nc(NCC)nc(SC)n1,outcome,[1],inactive
same,outcome,[8],inactive
Cc1cc(Cl)ccc1OCCCC(=O)O,outcome,[1],inactive
same,outcome,[8],inactive
Cc1cc(SCc2sc(-c3ccc(C(F)(F)F)c(F)c3)nc2C)ccc1OCC(=O)O,outcome,[1],inactive
same,outcome,[8],inactive
OCCN(CCO)CCO,outcome,[2],inactive
same,outcome,[3],inactive
same,outcome,[4],inactive
same,outcome,[5],inactive
same,outcome,[6],inactive
same,outcome,[7],inactive
same,outcome,[10],inactive
O=C/C(Cl)=C(/Cl)C(=O)O,outcome,[1],inactive
same,outcome,[8],inactive
C[C@]12CC[C@@H](O)C[C@@H]1CC[C@@H]1[C@@H]2CC[C@]2(C)C(=O)CC[C@@H]12,outcome,[2],inactive
same,outcome,[3],inactive
same,outcome,[4],inactive
same,outcome,[5],inactive
same,outcome,[6],inactive
same,outcome,[7],inactive
COCCl,outcome,[1],inactive
same,outcome,[8],inactive
CCOc1ccc(N)cc1,outcome,[1],inactive
same,outcome,[8],inactive
Cc1cccc(OP(=O)(Oc2cccc(C)c2)Oc2cccc(C)c2)c1,outcome,[2],inactive
same,AC50,[3],0.78 µM (active)
same,outcome,[4],inactive
same,outcome,[5],inactive
same,outcome,[6],inactive
same,outcome,[7],inactive
same,outcome,[10],inactive
CCCCN(CCCC)C(=S)S,outcome,[1],inactive
same,outcome,[8],inactive
N#Cc1ccncc1,outcome,[1],inactive
same,outcome,[8],inactive
N#CCC#N,outcome,[1],inactive
same,outcome,[8],inactive
O=S1(=O)OC(c2cc(Br)c(O)c(Br)c2)(c2cc(Br)c(O)c(Br)c2)c2ccccc21,outcome,[1],inactive
same,outcome,[8],inactive
C=C(C)C(=O)OCC(CC)CCCC (configuration not stated),outcome,[1],inactive
same,outcome,[8],inactive
CCOC(=O)c1ccccc1S(=O)(=O)NC(=O)Nc1nc(Cl)cc(OC)n1,outcome,[1],inactive
same,outcome,[8],inactive
C[C@@H]1O[C@@H](O[C@H]2C[C@@H](O)[C@]3(CO)[C@H]4[C@H](O)C[C@]5(C)[C@@H](C6=CC(=O)OC6)CC[C@]5(O)[C@@H]4CC[C@]3(O)C2)[C@H](O)[C@H](O)[C@H]1O,outcome,[1],inactive
same,outcome,[8],inactive
COC(=O)c1cc(Oc2ccc(Cl)cc2Cl)ccc1[N+](=O)[O-],outcome,[1],inactive
same,outcome,[8],inactive
O=S(=O)(Oc1ccc(Cl)cc1)c1ccc(Cl)cc1,outcome,[1],inactive
same,outcome,[8],inactive
COCC(=O)N(c1c(C)cccc1C)[C@H](C)C(=O)OC,outcome,[2],inactive
same,outcome,[3],inactive
same,outcome,[4],inactive
same,outcome,[5],inactive
same,outcome,[6],inactive
same,outcome,[7],inactive
same,outcome,[10],inactive
same,outcome,[9],inactive
C#CCOC(=O)/C=C(C)/C=C/CC(C)CCCC(C)C (configuration not stated),AC50,[2],6.38 µM (active)
same,outcome,[3],inactive
same,AC50,[4],36.8 µM (active)
same,AC50,[5],13.4 µM (active)
same,AC50,[6],28.1 µM (active)
same,AC50,[7],0.0524 µM (active)
same,outcome,[10],inactive
same,outcome,[8],inactive
O=S(=O)(C(Cl)(Cl)Cl)C(Cl)(Cl)Cl,AC50,[2],1.86 µM (active)
same,AC50,[3],3.32 µM (active)
same,AC50,[4],1.9 µM (active)
same,AC50,[5],1.16 µM (active)
same,AC50,[6],0.852 µM (active)
same,AC50,[7],5.32 µM (active)
same,AC50,[10],3.82 µM (active)
same,outcome,[8],inactive
same,AC50,[9],1.12 µM (active)
CS(=O)(=O)c1ccc(C(=O)C2C(=O)CCCC2=O)c(Cl)c1COCC(F)(F)F,outcome,[8],inactive

# From PubChem BioAssay (EPA / NIEHS)
